Experimental data: publication PMC4336329 (PLoS ONE, 2015)
Out of some 310,000 compounds screened, about 14,000 (4.5%) showed an effect of 50% or more. The effect is printed as a negative number. For the sample, strong results were picked, then their nearest neighbours and some compounds at random.

Molecular target: human ether-à-go-go-related gene (hERG) potassium channel (human, UniProt Q12809)
Experiment: primary screen, population patch clamp on CHO cells stably expressing hERG; higher = less effect of the substance
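Note: peak tail current of the secondary pulse compared with the same well before compound.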

Sequence of human ether-à-go-go-related gene (hERG) potassium channel (Q12809 whole entry, looked up): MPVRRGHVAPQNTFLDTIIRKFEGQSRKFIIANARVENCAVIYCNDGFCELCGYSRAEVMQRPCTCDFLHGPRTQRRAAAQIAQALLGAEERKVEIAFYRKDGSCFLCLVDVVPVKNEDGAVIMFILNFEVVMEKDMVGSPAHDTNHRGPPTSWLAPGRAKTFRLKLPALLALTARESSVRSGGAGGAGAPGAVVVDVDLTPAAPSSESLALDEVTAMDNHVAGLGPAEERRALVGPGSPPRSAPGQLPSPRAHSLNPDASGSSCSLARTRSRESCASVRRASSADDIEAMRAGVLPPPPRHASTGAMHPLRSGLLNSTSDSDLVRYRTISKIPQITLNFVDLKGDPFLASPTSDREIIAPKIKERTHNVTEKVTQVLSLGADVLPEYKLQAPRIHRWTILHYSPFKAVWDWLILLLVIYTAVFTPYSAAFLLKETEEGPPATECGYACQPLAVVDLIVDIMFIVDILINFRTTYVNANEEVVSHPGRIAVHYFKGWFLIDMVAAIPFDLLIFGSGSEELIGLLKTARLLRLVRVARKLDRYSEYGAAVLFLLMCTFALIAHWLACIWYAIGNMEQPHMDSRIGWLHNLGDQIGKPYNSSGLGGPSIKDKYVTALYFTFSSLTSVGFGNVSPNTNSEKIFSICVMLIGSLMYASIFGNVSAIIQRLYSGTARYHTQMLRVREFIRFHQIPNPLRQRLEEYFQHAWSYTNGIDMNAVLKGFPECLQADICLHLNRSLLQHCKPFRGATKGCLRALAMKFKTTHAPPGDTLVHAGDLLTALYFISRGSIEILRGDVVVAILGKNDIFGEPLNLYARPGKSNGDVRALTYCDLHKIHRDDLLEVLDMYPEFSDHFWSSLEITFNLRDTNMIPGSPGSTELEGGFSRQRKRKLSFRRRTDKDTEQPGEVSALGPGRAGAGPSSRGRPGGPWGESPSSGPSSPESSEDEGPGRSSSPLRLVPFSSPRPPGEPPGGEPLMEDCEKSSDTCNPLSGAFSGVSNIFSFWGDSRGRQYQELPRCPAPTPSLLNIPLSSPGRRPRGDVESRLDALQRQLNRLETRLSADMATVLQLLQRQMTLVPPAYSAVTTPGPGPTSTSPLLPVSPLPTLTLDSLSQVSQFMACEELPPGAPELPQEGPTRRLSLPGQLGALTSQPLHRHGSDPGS

| Structure (SMILES) | hERG current change (%, negative = inhibition) at 10uM [%] |
| --- | --- |
| CC(C)=CCN1CCN(Cc2cccn2-c2ccccn2)CC1CCO (stereo not shown) | -55.4 |
| COc1ccc(S(=O)(=O)NCc2ccncc2)cc1NC(=O)c1ccccc1F | 18.7 |
| O=C(NCC1CCCO1)c1ccc(Cn2c(=S)[nH]c3ccccc3c2=O)cc1 (stereo not shown) | 18.2 |
| O=C(NC1CC1)C1CCN(C2CCN(C(=O)/C=C/c3cccc(F)c3F)CC2)CC1 | -22.1 |
| O=S(=O)(c1cccc(COc2ccc(Cl)cc2Cl)c1)N1CCOCC1 | 3.46 |
| CCN1CCN(c2ccc(S(=O)(=O)N3CCCCC3)cc2NC(=O)c2cccc(NC(C)=O)c2)CC1 | -71.3 |
| CCn1c(SCCC(=O)O)nnc1-c1cccnc1 | 4.65 |
| [O-][n+]1c2ccccc2c2n1CCN1CCOC21c1ccc(Cl)cc1 (stereo not shown) | -42.3 |
| CCC(CC)N1CCN(Cc2nc3ccc([N+](=O)[O-])cc3c(=O)n2-c2ccccc2F)CC1 | -57 |
| COc1ccc(/C=C(\NC(=O)c2ccc([N+](=O)[O-])cc2)C(=O)NCCN2CCOCC2)cc1 | -70.7 |
| CCC(=O)Nc1ccc(NC(=S)NC(=O)c2cc3ccccc3o2)cc1 | 7.15 |
| COc1cccc(C(=O)Nc2sc(C(C)C)cc2C(N)=O)c1OC | -50.5 |
| CC1=C(C/C=C(\C)CCCC(C)CCCC(C)CCCC(C)C)C(=O)c2ccccc2C1=O (stereo not shown) | 25.4 |
| COc1ccccc1C1CCN(Cc2cccc([N+](=O)[O-])c2)CC1 | -49.1 |
| CCOC(=O)c1cccc(Nc2ncnc3ccccc23)c1.Cl | -24.9 |
| N#Cc1cc([N+](=O)[O-])ccc1N1CCCC1 | -38 |
| Cc1ccn2c(C(=O)N/N=C\c3cccs3)c(C)nc2c1 | -7.56 |
| CCC(C)NC(=O)CSc1nc2ccccc2c(=O)n1CCCN1CCCCC1 (stereo not shown) | -13.8 |
| CN1C(=O)C(C)(C)c2cc(S(=O)(=O)N3CCN(c4ccccc4F)CC3)ccc21 | -3.03 |
| CCOC(=O)c1nn(-c2ccc(C)cc2)c(C)c1C(C)=O | 4.57 |
| Cc1cc(-c2nn(-c3ccccc3F)cc2CNCCc2cnccn2)c(C)s1 | -52.3 |
| Cl.c1ccc2c(NCC3CCCO3)nc(N3CCOCC3)nc2c1 (stereo not shown) | -49.5 |

| Structure (SMILES) | hERG current change (%, negative = inhibition) at 10uM [%] |
| --- | --- |
| CCOC(=O)N1CCN(Cc2nc(-c3ccccc3)no2)CC1 | 2 |
| COc1cccc(-c2ccc(NC(=O)C3CCCN(Cc4cnc(N(C)C)s4)C3)cc2)c1 (stereo not shown) | 8.97 |
| O=C(CCl)NCCN1C(=O)S/C(=C\c2cccnc2)C1=O | 26.1 |
| COc1ccc(C(=O)Nc2cc(C)nn2-c2nc3ccccc3[nH]2)c(OC)c1 | -5.95 |
| O=C(NC1CCCCC1)C12CC3CC(C1)CC(n1cncn1)(C3)C2 | 0.934 |
| Cc1cccc(OCC(=O)Nc2ccc(N3CCN(C(=O)c4ccccc4)CC3)cc2)c1C | 3.45 |
| COc1ccc(-c2cc(N3C(=O)Nc4ccccc4N3O)n[nH]2)cc1OC | 3.84 |
| CCN(CC)CCOC(=O)c1c(C)oc2ccc(OC)cc12.Cl | -36.6 |
| COc1ccc(C2=NOC(Cn3nc(C(=O)NCC4CC4)cc3-c3ccccc3)C2)cc1 (stereo not shown) | -65 |
| CC(Oc1ccc2c3c(c(=O)oc2c1)CCCC3)C(=O)NCCCn1ccnc1 (stereo not shown) | -2.45 |
| O=C(CSc1ccccn1)Nc1ccc(Cl)c([N+](=O)[O-])c1 | -19.6 |
| CC1(C)CC(=O)C(CC2=C(N)CC(C)(C)CC2=O)=C(N)C1 | 4.6 |
| CCNC(=O)Nn1c(-c2ccccc2)nc2ccccc2c1=O | 22.9 |
| CN(c1ccccc1)c1nc2ccsc2c(=O)s1 | 4.47 |
| COC(=O)c1ccc(C2c3c(oc4ccc(Cl)cc4c3=O)C(=O)N2CCN2CCOCC2)cc1 (stereo not shown) | -35.2 |
| Cc1cc(N2CCN(S(=O)(=O)c3ccccc3)CC2)nc2c(C)cccc12 | 23.1 |
| COc1cc(CNCCCN2CCOCC2)c(Br)cc1OC(C)C.Cl | 5.58 |
| O=C(N/C(=C\c1cccs1)C(=O)N1CCCCCC1)c1ccccc1 | -32.3 |
| Cl.Fc1ccc(CN2C3=NCCCN3c3ccccc32)cc1 | -71.2 |
| COc1ccc(Nc2nc(N)c(C(=O)c3ccc(OC)cc3)s2)cc1 | -52.7 |
| CC(C(=O)O/N=C(\N)c1cccnc1)c1ccc([N+](=O)[O-])cc1 (stereo not shown) | -56.8 |
| CCOC(=O)N1CCN(CC(=O)Nc2cc(OCC)ccc2OCC)CC1.Cl | -68.1 |

| Structure (SMILES) | hERG current change (%, negative = inhibition) at 10uM [%] |
| --- | --- |
| CCOC(=O)C1CCN(S(=O)(=O)c2ccc3c4c(cccc24)C(=O)N3)CC1 | -54.6 |
| O=[N+]([O-])c1cccc(S(=O)(=O)c2ccc(NCCOCCO)c([N+](=O)[O-])c2)c1 | -38.3 |
| CN(C)c1cc[n+](CC(=O)c2ccc(-c3ccccc3)cc2)cc1.[Cl-] | -2.97 |
| Nc1nc2c(nc(SCc3ccccc3Br)n2C2OC(CO)C(O)C2O)c(=O)[nH]1 (stereo not shown) | 34.9 |
| CCOC(=O)C1=C(CN2CCN(C(=O)c3ccco3)CC2)NC(=O)NC1c1ccccc1 (stereo not shown) | -43.7 |
| O=S(=O)(c1ccc2c(c1)OCCO2)N1CCC(n2nnc3cc(C(F)(F)F)ccc32)CC1 | -16.4 |
| CCn1cc(C(=O)NCc2ccccc2OC)c(=O)c2ccc(C)nc21 | 17.6 |
| COc1ccc(NC(=O)CN(C)C(=O)Cc2c(C)nc3ccccc3c2C)cc1 | -46.1 |
| CSc1ccc(/C=N/n2c(C3CCCCC3)n[nH]c2=S)cc1 | 21.9 |
| C=CCn1c(SCC(N)=O)nc2nc3c(cc2c1=O)COC(C)(C)C3 | 4.77 |
| OCC1(Cc2ccccc2)CCCN(Cc2cnn(-c3ccccc3)c2)C1 (stereo not shown) | -59.4 |
| COc1ccc2ccccc2c1CNCCc1ccccc1.Cl | -53.1 |
| CN(CCO)C(=O)c1ccc(-c2nn(C)c(=O)c3ccccc23)cc1 | 10.9 |
| CN(CC(=O)Nc1ccc(F)c(F)c1F)C(=O)C1CCCC1 | 1.05 |
| O=C(CSc1ccc(Cl)cc1)NNC(=O)c1cccnc1 | -21 |
| C=CCOc1ccccc1CN1CCCN(C)CC1 | 6.51 |
| COC(=O)c1ccc(OC)c(CSc2nnc(-c3ccc(C(C)(C)C)cc3)o2)c1 | 9.83 |
| Cc1cccc(CN2CCN(C(=O)Cc3ccccc3)CC2)c1.O=C(O)C(=O)O | 4.99 |
| CCC1CCCCN1Cc1ccc(OC)c(C)c1C (stereo not shown) | -31.2 |
| O=C(COC(=O)c1ccccc1C(=O)c1ccc(Cl)cc1)NCCc1ccccc1 | -18.7 |
| CCc1ccccc1Nc1nc(N)nc(COC(=O)CCNS(=O)(=O)c2ccccc2)n1 | -62.7 |
| CCCCCN(C(=O)CCC(=O)OC(C)C(=O)NC1CCCCC1)c1c(N)n(CCCC)c(=O)[nH]c1=O (stereo not shown) | 16.1 |

| Structure (SMILES) | hERG current change (%, negative = inhibition) at 10uM [%] |
| --- | --- |
| Cc1ccsc1-c1nc(CSCC(=O)N2CCN(c3ccccc3)CC2)c(C)o1 | -21.1 |
| CN1C(=O)/C(=C/c2ccc(C(F)(F)F)cc2)Sc2ccc(C(=O)N3CCN(c4ccccn4)CC3)cc21 | 5.11 |
| CCOc1ccccc1NC(=O)NCc1ccccc1 | 0.101 |
| COc1ccc(CNC(=O)CN(Cc2ccc(Cl)cc2)S(C)(=O)=O)cc1 | -45.4 |
| Cc1cc(Br)ccc1NC(=O)CN(C)C(=O)C1CSC2(C)CCC(=O)N12 (stereo not shown) | 11.5 |
| CCCCCCCCC1=NCCc2c1[nH]c1ccccc21.Cl | -79.2 |
| C[n+]1c2n(c3ccccc31)N=C(c1cc(C(C)(C)C)c(O)c(C(C)(C)C)c1)CS2.[Br-] | -77.6 |
| COc1ccc([C@H]2/C=C\CN(C(=O)CC(C)(C)C)[C@@H](C)C(=O)N2Cc2ccc(F)cc2)cc1 | -17.4 |
| Cc1ccc(C(C)C)c(OCCCCN2CCNCC2)c1.O=C(O)C(=O)O | -6.77 |
| Cc1cc(C)n2nc(C(=O)OCCOc3ccc(F)cc3)nc2n1 | -12.3 |
| CCOC(=O)C1CCCN(CC(=O)Nc2c(C(=O)OC)[nH]c3ccc(C)cc23)C1 (stereo not shown) | -36.1 |
| N=c1c2c3c(sc2nc2n1CCC2)CCCC3 | -28.9 |
| CC(=O)Nc1ccc(S(=O)(=O)N2CCC(C(=O)c3ccc(F)cc3)CC2)cc1 | -34.6 |
| Cc1ccc(C(=O)NC(C)(COc2nonc2C)COc2nonc2C)cc1 | -40 |
| COc1cccc(NC(=O)CN(C)C(=O)c2ccc(N3CCOCC3)c([N+](=O)[O-])c2)c1 | -37.6 |
| O=C(CSc1ccc2nnc(-c3ccccn3)n2n1)Nc1cccc(F)c1 | -40.6 |
| Cc1ccc2c(c1)C1CN(C)CCC1N2S(=O)(=O)c1cccc(C(F)(F)F)c1 (stereo not shown) | -40.1 |
| CN1CCN(CP(=O)(N2CCOCC2)N2CCOCC2)CC1 | 1.13 |
| Cc1nonc1C1CCCN1Cc1cn[nH]c1-c1ccc2c(c1)OCO2 (stereo not shown) | -25.6 |
